# Only some compounds are listed: those with a hit (about 1.5% of all), similar ones and a draw of the others.
# eLon inh: E. coli protease La inhibition. P0A9M0. purified E. coli Lon protease, fluorescence polarization. inhibition, % at 7.94 µM. 360,000 tested, 0.42% active; in the data active = inhibition above about 13%, passing the limit was not always enough;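 note: 0% = enzyme with probe and DMSO and 100% = no enzyme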
# BCLXL inh: Bcl-xL (human) inhibition | GST-Bcl-xL / FITC-Bim BH3 peptide fluorescence polarization | inhibition, % at 10.9 µM | 320,000 tested, 0.7% active;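 active = inhibition above the mean of all tested compounds plus 3 SD, cutoff set per campaign, cut at about 30% in these data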;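 note: 0% = DMSO wells and 100% = unlabeled Bim-BH3 peptide competitor; inhibitors lower millipolarization by displacing the labeled peptide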
# MEX-5 binding: C. elegans MEX-5 TCR-2 RNA binding activity | MEX-5/FITC-TCR2 RNA binding, fluorescence polarization; stronger effect = lower value | activity score (negative = inhibition of binding), % at 10 µM | 300,000 tested, 0.38% active;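 active = inhibition past about -25% in most replicates, and total fluorescence under double the plate's negative control median, limit read from the data; inconclusive = replicates evenly split on the limit, or fluorescence at least double controls; inactive = too little inhibition in most replicates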;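 note: 0% = DMSO and -100% = 5 µM competing unlabeled TCR2 RNA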
# Target sequence (Q9XUB2 whole entry, looked up): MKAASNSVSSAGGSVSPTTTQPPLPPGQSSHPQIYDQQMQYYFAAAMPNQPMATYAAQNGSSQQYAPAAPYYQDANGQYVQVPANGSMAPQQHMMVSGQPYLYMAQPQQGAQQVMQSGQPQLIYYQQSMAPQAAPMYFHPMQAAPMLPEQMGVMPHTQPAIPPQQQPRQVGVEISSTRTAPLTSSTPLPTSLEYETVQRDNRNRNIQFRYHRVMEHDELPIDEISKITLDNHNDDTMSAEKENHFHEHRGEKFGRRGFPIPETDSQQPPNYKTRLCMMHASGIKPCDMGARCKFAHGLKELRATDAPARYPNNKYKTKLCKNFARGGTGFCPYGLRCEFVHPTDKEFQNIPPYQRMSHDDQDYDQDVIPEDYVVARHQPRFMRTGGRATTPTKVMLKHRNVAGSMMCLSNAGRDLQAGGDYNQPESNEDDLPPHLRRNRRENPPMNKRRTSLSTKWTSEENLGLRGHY
# EBV gp42 inh: blocks Epstein-Barr virus glycoprotein 42 binding. 220,000 tested, 0.42% active. Fluorescence polarization binding assay, mP read-out. AID 1085. inhibition, % (tested at 21.74 µM); in the data active = inhibition above about 50%
# MCL1-BIM inh: inhibitors of human MCL1 binding to BIM-BH3 peptide | 320,000 tested, 0.68% active | GST-MCL1 / FITC-Bim-BH3 fluorescence polarization | inhibition, % at 10.9 µM;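 active = inhibition above the mean inhibition of all tested compounds plus 3 SD, set per campaign, cut at about 40% in these data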;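 note: 0% = DMSO wells and 100% = unlabeled Bim-BH3 peptide control; higher means more loss of mP so more displacement of Bim peptide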
# GLD-1 TGE inh: GLD-1-TGE RNA interaction inhibition (C. elegans); purified GLD-1 + fluorescein TGE RNA, fluorescence polarization; inhibition, % at 5.96 µM; AID 2280; 320,000 tested, 0.44% active;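 active = percent inhibition above a per-plate cutoff, the plate mean of test compounds plus 3 SD, cut at about 30% in these data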;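 note: 0% = DMSO wells with GLD-1 and probe and 100% = wells lacking GLD-1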
# Active calls of the source: *; ? = inconclusive; · = not tested or not shown.
SMILES,eLon inh,BCLXL inh,MEX-5 binding,EBV gp42 inh,MCL1-BIM inh,GLD-1 TGE inh
CCN1C(=O)/C(=C/c2cn(-c3ccccc3)nc2-c2cccnc2)SC1=S,-14,·,·,·,·,·
COc1ccccc1N(CC(=O)NC1CCCCC1)C(=O)c1csnn1,5,2,2,-13,0,6
COc1cccc(OCCn2cc(C=O)c3ccccc32)c1,-6,-2,-27*,·,-9,9
COc1cccc(OCc2nn3c(=O)c(-c4ccccc4)nnc3s2)c1,-6,·,-3,·,·,·
C/C(CC(=O)Nc1cccc(C(F)(F)F)c1)=N\NC(=O)c1cnccn1,-3,1,0,·,2,1
COC/C=C/C1=CC2=CC(=O)C(C)(OC(=O)c3ccco3)C(=O)C2=CO1 (configuration not stated),·,27,·,8,60*,31*
CCCC(C)C(=O)Nc1ccc(Cl)cn1 (configuration not stated),-3,162*,-1,-16,3,8
Cc1nn(-c2ccccc2)c(N2CCCC2)c1/C=C1\N=C(c2ccc(F)cc2)OC1=O,-5,1,?,82*,-17,-5
O=C1c2c(O)cccc2C(C2OC(CO)[C@@H](O)[C@H](O)[C@H]2O)c2cc(CO)cc(O)c21 (some centres not stated),8,11,·,·,1,5
CCCNC(=O)CCn1nc(-c2ccc(C)cc2)c2ccccc2c1=O,-2,34*,1,·,0,1
Cn1cc(C2=C(c3ccc(Cl)cc3Cl)C(=O)NC2=O)c2ccccc21,-64,60*,?,·,24,-10
Oc1c(C=NCc2ccccc2)sc2ccccc12,6,6,-1,0,10,3
O=C(Nc1cccc(C(=O)N2CCCCC2)c1)c1ccccc1,10,·,·,·,·,·
CC(C)(C)n1nc2c(c1NC(=O)c1cc(Cl)ccc1[N+](=O)[O-])CS(=O)(=O)C2,-6,-4,1,·,-4,3
Cc1ccc(S(=O)(=O)c2cc3ccccc3oc2=O)cc1,2,6,-2,6,-1,4
COc1ccc2c(c1)c(/C=C/c1cc[n+](C)cc1)cn2C,-305,-31,?,·,-72,58*
C[C@H](NS(=O)(=O)c1ccc(Cl)cc1)C(=O)OCC(=O)Nc1cc(S(=O)(=O)N2CCOCC2)ccc1Cl,-1,·,·,·,·,·
CCOc1ccc2[nH]c(=O)c(CN(CC3COCCO3)C(=O)C3CC3)cc2c1 (configuration not stated),-1,7,0,51*,0,4
Cc1cc(C)n(-c2ccc(NC(=O)C3CCCCN3C(=O)c3sccc3C)cc2)n1 (configuration not stated),-15,1,-1,·,-6,6
Cc1ccc(CNC(=O)/C(C#N)=C\c2ccc(N(C)C)cc2)cc1,·,-2,-60*,-26,-9,-62
Cn1c(=O)c2[nH]c(C3CC3)nc2n(C)c1=O,-11,·,·,·,·,·
CCCOc1ccc(-c2nn(-c3ccccc3)cc2/C=C2\SC(=S)N(C3CCS(=O)(=O)C3)C2=O)cc1 (configuration not stated),-4,-3,-1,69*,-6,2
CC(=O)Nc1ccc(N=Cc2c(O)c(C(=O)Nc3ccccc3)cc3ccccc23)cc1,·,-2,-14,136*,-79,-74
O=C(NNC(=O)c1n[nH]c2ccccc12)c1ccccc1,-2,·,·,·,·,·
CCN(CC)c1ccc(/C=N/NC(=O)c2cccc(S(=O)(=O)Nc3ccccc3OC)c2)c(O)c1,-53,-10,-31*,-87,-19,-31
O=C(NCCc1ccccc1)c1ccc(=O)oc1,3,-4,2,-11,-15,-6
Nc1ccc(N(CCO)CCO)cc1,9,42*,-28*,-6,43*,22
Cc1ccc(C)c(S(=O)(=O)Nc2cc(SCC(=O)O)c(O)c3ccccc23)c1,34*,24,·,-6,36,14
COc1ccc(C(C(=O)NC2CCCC2)N(C(=O)c2ccoc2C)c2ccccc2)cc1 (configuration not stated),-2,-1,3,-1,-6,0

# Screening data as filed in PubChem BioAssay.
